From the supplement of paper PMC6555819

Tested on: VDR:RXRa (NR concentration 270 nM, RXRa partner concentration 90 nM)
Experiment: PBM binding z-score (relative to random genomic background probes); higher = stronger binding; sequences stand for … in GC…GCGATTGACAGCGTAGAATGAAGG
Procedure: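 Protein-binding microarray (Agilent 4x180K custom design, double-stranded 60-nt probes: 5' GC cap, 34-nt variable region, 24-nt constant primer region; full probe sequence given). Purified or IVT nuclear receptor:RXRα heterodimers (3:1 NR:RXRα, mostly 270:90 nM) or homodimers were incubated for 1 h in PBS with 2% milk and no ligand, then detected with Alexa488 antibodies. Fluorescence from o1-orientation probes (~5 replicates averaged) was converted to z-scores against 500 random hg19 background probes. Variable regions are seed direct-repeat (DR0–DR5) sites, all their single-nucleotide variants and half-site ablations.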

| Sequence | PBM binding z-score |
| --- | --- |
| GCATATATGTAATACAAGGTGAAAGTCCGATTGT | 0.278 |
| TTACCAAGGTGAAAGGTCGTTAATGCACGCCTTG | 2.95 |
| TAGCCTAGGTCATTCAGGGGCCAGTATTGAAAGC | 3.18 |
| ACTAATAGTTGACTTAGGGCAACCGATACGACGC | 0.357 |
| TGTAGTTGGTCACGGAGGTCACACACGACGGGTA | 5.47 |
| ACTCGGAGGACAAAGGTCAGATCTACGCCAGTGA | 3.49 |
| CCTACTGGGCCAAGGTCATGGATCAGTCAAAGCA | 3.05 |
| TCTGCTAGGTCAGTTGTTCAGCTAACGAGCTGCC | -0.272 |
| ATAATGAGGTTAAGATCAGGGAAACAGAATACAT | 1.6 |
| ACTATTAGTTGAGAGGAGGGCAACCGATAGGTTG | 0.152 |
| CATACAGGGTCTGCTAGGCCAGAGTAGGGACGGC | -0.426 |
| TCTATTAGTTGAAGAGCAACCGACGAGTCCGTTT | 0.538 |
| CGTCAAAGTACAAGGTAACGTAACAGAAAGCAGC | 0.215 |
| GCATATCGGTAATACAAGGTGAAAGTCCGATTGT | 0.0318 |
| GGAACGAGGGCAATCGAGTTGATAGCATGGCGAT | 3.11 |
| ATCTCTAGGTAAAGTTCAGTCAAAGATCGATAGA | 1.96 |
| TAGCCTAGGTCATGGGCCAGCATACCACGCGAAC | 1.68 |
| CATTCAGGGTCAGCTAGGCCAGAGTAGGGACGGC | 4.34 |
| AGAATGAGGTTATTAAGAACAGGGAATTGCGGTC | 1.83 |
| CCTTCTGGGCCACGAAAGGTCATTGATTCAGTGA | 4.28 |

| Sequence | PBM binding z-score |
| --- | --- |
| GTACCAAGGTGAATTGGTCGTTGATGAGTAGGCG | -0.409 |
| ACAGACAGGTGAGTAAAGGTAACTCAGCTGGACG | -0.139 |
| ATCGAAAGGTAGAAGGTGAGTATACCCACCCGAA | -0.0163 |
| CCTATTGGTTGACCATAAGGGCAACCGAAGCTCG | -0.0561 |
| CCTACTGCGCCATCAGGTCATTGATATCAACGTT | 2.07 |
| TGAATGAGGTTAAAGATCACGGAACGTGGCGTCG | 2.22 |
| GATACAGGGTCAAGGCCAGTGTACGCGTATTGAT | 4.28 |
| AGAATGAGGTTATACGTAGATCAGGCAAGAAAGT | 1.46 |
| CCGACTGGTGCAAAGGTTACCATACTCAGTACGA | 1.74 |
| CGAACGAGAGCATGAGTTGATAGCAAATGCCGAT | -0.244 |
| ACAGACAGGTGTGTGAAGGTAACTCAGCTGGACG | -0.572 |
| TGAATGTGGTTATAAGATCAGGGAACGTTGCAAA | 0.157 |
| TGTCAAAGTTCAAAGCTAACGTAAGTATCCACAC | 4.16 |
| CCAGACAGGTCAAAGGTAACTCAGTCTGGTACGC | 3.86 |
| ACTAGTTGGTCAGCTGAGGTCACCCACAATTCGG | 4.46 |
| CTACCAAGGTGAACAAGGTCGTTCATTACTATTC | 6.53 |
| GCGACTGGGGCATCAGCAGGTTACCATAACTTAA | 0.0367 |
| CAAACTAGGTCAAGTTCAAAGTCGGTTTGTGCCA | 4.94 |
| CAGCCTAGGCCAGGGCCAGTATAGGAGGAACGTT | -1 |
| ATCCCTAGGTAACAAGTTCAGTGAAAGAGAGGAC | 1.91 |
